Test results as given in PubChem BioAssay AID504333 (National Center for Advancing Translational Sciences (NCATS), 2011).
Screen size: about 360,000 compounds; about 16,000 (4.4%) were called active. Roughly 9% stayed inconclusive and do not appear here. The call rests on the fitted dose curve; in most records, active means well fitted inhibition curve with a large enough effect; inconclusive means small, poorly fitted or top-dose-only effect; inactive means no such curve, though single readings can be large or run the other way. The full list was thinned out, with actives kept by preference.

The compounds below were run against Bromodomain adjacent to zinc finger domain protein 2B (Homo sapiens) (UniProt Q9UIF8) (assay: qHTS Assay for Inhibitors of BAZ2B). Conditions: AlphaScreen BAZ2B-H3K14Ac peptide displacement; series mostly up to 114 µM; activity change, negative = inhibition: at the top concentration.
Sequence of Bromodomain adjacent to zinc finger domain protein 2B (Homo sapiens) (Q9UIF8 whole entry, looked up, the tested form may be a part): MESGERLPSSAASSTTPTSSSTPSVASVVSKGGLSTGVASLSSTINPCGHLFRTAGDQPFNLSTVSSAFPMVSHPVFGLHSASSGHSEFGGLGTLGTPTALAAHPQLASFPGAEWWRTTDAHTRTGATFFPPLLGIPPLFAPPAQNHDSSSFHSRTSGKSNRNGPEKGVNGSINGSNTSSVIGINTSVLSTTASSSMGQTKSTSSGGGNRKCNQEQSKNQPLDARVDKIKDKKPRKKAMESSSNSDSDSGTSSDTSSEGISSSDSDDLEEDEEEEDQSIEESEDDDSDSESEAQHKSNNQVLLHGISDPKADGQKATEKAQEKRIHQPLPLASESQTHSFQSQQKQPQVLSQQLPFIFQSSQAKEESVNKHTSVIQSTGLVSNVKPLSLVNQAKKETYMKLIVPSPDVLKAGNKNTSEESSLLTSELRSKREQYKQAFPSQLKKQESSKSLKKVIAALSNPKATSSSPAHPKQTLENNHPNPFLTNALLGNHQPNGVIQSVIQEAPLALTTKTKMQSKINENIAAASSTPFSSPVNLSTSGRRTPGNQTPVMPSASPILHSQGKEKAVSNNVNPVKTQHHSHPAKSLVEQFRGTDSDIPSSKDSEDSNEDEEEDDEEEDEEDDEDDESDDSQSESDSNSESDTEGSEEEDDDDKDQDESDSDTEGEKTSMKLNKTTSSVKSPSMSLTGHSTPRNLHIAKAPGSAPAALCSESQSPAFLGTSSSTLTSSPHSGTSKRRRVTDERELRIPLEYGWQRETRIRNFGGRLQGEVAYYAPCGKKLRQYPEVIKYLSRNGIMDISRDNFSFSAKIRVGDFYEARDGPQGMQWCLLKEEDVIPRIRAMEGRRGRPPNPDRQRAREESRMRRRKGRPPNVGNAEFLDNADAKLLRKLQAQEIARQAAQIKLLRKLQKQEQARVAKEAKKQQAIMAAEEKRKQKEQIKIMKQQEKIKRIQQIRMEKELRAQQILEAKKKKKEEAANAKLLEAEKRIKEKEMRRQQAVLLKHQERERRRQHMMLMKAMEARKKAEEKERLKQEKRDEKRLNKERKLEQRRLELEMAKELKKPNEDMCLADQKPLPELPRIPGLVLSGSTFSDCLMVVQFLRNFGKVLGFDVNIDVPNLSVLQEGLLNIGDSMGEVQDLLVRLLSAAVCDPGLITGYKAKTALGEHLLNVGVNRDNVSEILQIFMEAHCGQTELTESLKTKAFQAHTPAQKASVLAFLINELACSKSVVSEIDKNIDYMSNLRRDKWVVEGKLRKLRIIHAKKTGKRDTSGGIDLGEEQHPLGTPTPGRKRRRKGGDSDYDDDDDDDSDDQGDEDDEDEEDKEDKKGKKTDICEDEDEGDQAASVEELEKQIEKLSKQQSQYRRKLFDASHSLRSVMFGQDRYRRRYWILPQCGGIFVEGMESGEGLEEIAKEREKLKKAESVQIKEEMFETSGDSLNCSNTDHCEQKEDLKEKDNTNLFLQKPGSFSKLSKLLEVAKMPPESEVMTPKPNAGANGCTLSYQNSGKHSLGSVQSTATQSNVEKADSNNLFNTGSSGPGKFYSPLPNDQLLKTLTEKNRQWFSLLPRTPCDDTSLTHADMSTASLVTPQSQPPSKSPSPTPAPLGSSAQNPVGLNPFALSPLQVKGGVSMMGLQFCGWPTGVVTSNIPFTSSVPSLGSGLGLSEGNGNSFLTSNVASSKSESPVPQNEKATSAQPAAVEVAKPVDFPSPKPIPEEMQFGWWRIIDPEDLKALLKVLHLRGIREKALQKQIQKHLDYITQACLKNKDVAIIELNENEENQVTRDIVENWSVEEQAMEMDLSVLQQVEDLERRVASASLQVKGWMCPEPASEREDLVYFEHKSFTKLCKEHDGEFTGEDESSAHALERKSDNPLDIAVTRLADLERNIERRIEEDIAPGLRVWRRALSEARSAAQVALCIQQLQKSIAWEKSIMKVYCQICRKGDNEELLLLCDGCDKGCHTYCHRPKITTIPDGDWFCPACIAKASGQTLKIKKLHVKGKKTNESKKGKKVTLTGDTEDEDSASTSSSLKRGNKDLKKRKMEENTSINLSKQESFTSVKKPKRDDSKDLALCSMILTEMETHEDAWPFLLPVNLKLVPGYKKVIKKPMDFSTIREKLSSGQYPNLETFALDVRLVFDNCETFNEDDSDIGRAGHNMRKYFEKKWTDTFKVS
Procedure, shortened: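 Multi-concentration screen (max 110 uM) measuring displacement of acetylated histone H3 peptide from BAZ2B by AlphaScreen, using 50 nM protein, 50 nM peptide and 10 ug/mL streptavidin donor plus Ni-chelate acceptor beads.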
Further: nearly all actives have a fitted effect of over 60% in size.
On the % scale 0 is the no-effect control and ±100 the full control effect; potency means the concentration at half of the fitted maximal effect.

Activity change, negative = inhibition, inactive:
COCn1c(COc2ccccc2)nc2ccccc21 0.462%
CCCCc1nnc(NC(=O)CSc2nc(C)cc(=O)[nH]2)s1 -6.69%
O=C(N/N=C/c1cccnc1)c1cc2ccccc2cc1O -13.6%
CCN(CC)S(=O)(=O)c1ccc2c(c1)N(CC(=O)NCc1ccccc1)C(=O)CS2 4.1%
Cc1ccc(-n2ccc(=O)c(C(=O)O)n2)cc1 3.19%
CCCN(CCC)CCCNC(=O)Cn1ncc2c3ccccc3n(Cc3ccccc3)c2c1=O -11.5%
CC(=O)NC(Cc1c[nH]c2ccccc12)C(=O)O (stereo not given) -15.6%
CCCOc1ccc2c3c(c(=O)oc2c1OCCC)CCC3 21.5%
CCc1nc2ccc(C(=O)N3CCN(c4cc(Cl)ccc4C)CC3)cc2nc1CC -3.97%
CCc1nc(SCC(=O)NNC(=O)c2ccc(C)cc2)c2ccccc2n1 -0.0282%
CC(=C1C(=O)c2ccccc2C1=O)N1CCN(c2ccccn2)CC1 -6.35%
CSc1ccc(C2C(C(=O)Nc3ccccc3)=C(C)Nc3nc4ccccc4n32)cc1 (stereo not given) -18.3%
CC(NC(=O)CCc1cn(Cc2ccccc2Cl)c2ccccc12)c1ccccc1 (stereo not given) -5.03%
CCOC(=O)c1cccc(NS(=O)(=O)c2cc(-c3cnc(C)o3)ccc2OC)c1 -8.57%
Cc1ccc2nc(N(CCN(C)C)C(=O)C3=COCCO3)sc2c1 -2.02%
Cc1ccc(NC(=O)CSc2nc3c([nH]c4ccccc43)c(=O)n2-c2ccccc2)c(C)c1 -1.13%
Cc1ccc(C)c(S(=O)(=O)c2nnn3c2nc(N2CCOCC2)c2sccc23)c1 -3.84%
Cc1cccc(N2CCN(S(=O)(=O)c3ccc4[nH]c5c(c4c3)CCCCC5)CC2)c1C -8.85% [at 57.1 µM]
Cc1oc2ncnc(N3CCOCC3)c2c1C(=O)NCCc1ccccc1 9.18% [at 57.1 µM]
O=C(Nc1ccc2nc(SCCOc3ccccc3Cl)sc2c1)c1ccco1 -28.6%
CCCNC(=O)C(CC)n1nc(CC)n2c(cc3oc(C)cc32)c1=O (stereo not given) -2.51%
C=CCn1c2ccccc2c2nnc(SC(CC)C(=O)Nc3nc(C)c(C(=O)OCC)s3)nc21 (stereo not given) 0.0442%
CCOc1ccc(C(=O)c2cn(Cc3ccccc3OC)c3ccc(F)cc3c2=O)cc1 -19.9%
Cc1ccc(NC(=O)NC(C)c2c(-n3cccc3)sc(C)c2C)c(C)c1 (stereo not given) 2.45%
O=S(=O)(c1ccc(Br)cc1)c1nnn2c1nc(N1CCOCC1)c1sccc12 -12.7%
O=C(CCC1N=C2c3ccccc3N=C(SCc3ccccc3F)N2C1=O)NCCc1ccccc1 (stereo not given) -13.3%
O=c1[nH]c(NCCO)nnc1Cc1ccc(Cl)cc1 -11.6%
O=C(CSc1nc(=O)[nH]c2c1CCCC2)Nc1cc(C(F)(F)F)ccc1Cl -4.05%
CCCOc1ccc(-c2cccc(NS(=O)(=O)c3ccccc3)c2)nn1 14.1%
CCOC(=O)c1c(C)[nH]c(C)c1S(=O)(=O)N(C)CC(=O)N1CCN(c2ccccc2)CC1 -19.6%
Cc1cc(C)c(NC(=O)CCc2c(C)nc3c(c(C)nn3C(C)(C)C)c2C)c(C)c1 -12.1%
Cc1c(OC(C)C(=O)N[C@@H](Cc2ccccc2)C(=O)O)ccc2c3c(c(=O)oc12)CCCC3 (stereo not given in full) 4.24%
Cc1ccc(NC(=O)CSCC(=O)Nc2sccc2C#N)cc1 -2.43%
COc1ccc(S(=O)(=O)Nc2cc3c(C(=O)OC(C)C)c(C)oc3c3ccccc23)cc1 -13.1%
CCCn1c(NCc2ccccc2F)nc2ccccc21 -5.42%
CCOC(=O)C1CCN(c2ccc(C(=O)O)cc2[N+](=O)[O-])CC1 4.06%
CC(=O)Nc1nc(C)c(-c2csc(Nc3ccc(S(N)(=O)=O)cc3)n2)s1 -12.2%
Cc1c2cnn(-c3ccccc3)c(=O)c2c(C)n1C(C)C(=O)Nc1ccc(Br)cc1F (stereo not given) -11.3%
CCOc1cccc2cc(-c3cn4c(n3)sc3cc(C)ccc34)c(=O)oc12 -17.3%

Potency, active:
Cc1ccc(CCCOC(=O)C[N+]2(C)CCCC2)cc1 50.1 µM
Cc1cccc(N2CCN(c3ccc(NC(=O)/C=C\C(=O)O)cc3)CC2)c1 35.5 µM
CCCOc1ccccc1C1CC(=O)Nc2cc3c(cc21)OCO3 (stereo not given) 28.2 µM
O=C(N/N=C/c1ccccn1)c1cccnc1 28.2 µM
COc1ccccc1N(CC(=O)N/N=C(\C)c1ccccc1O)S(=O)(=O)c1ccc(C)cc1 50.1 µM
CCN1/C(=C\c2ccc3ccccc3[n+]2CC)Sc2cc(C)ccc21 50.1 µM
COc1cc(/C=C(\C#N)c2nc3c(s2)CC(C)CC3)ccc1O (stereo not given) 50.1 µM
O=C(N/N=C/c1ccco1)c1ccc(C(=O)N/N=C/c2ccco2)o1 56.2 µM
COc1ccc(N2CCN(C(=O)c3ccc(N4CCCCS4(=O)=O)cc3)CC2)cc1 50.1 µM
Cc1ccc(NC(=O)CNCc2ccccn2)cc1S(=O)(=O)N(C)C 25.1 µM
N#Cc1ccccc1CN1C(=O)S/C(=C/c2cccn2-c2cccc(C(=O)O)c2)C1=O 25.1 µM
